Active and inactive are the calls of the source. How the source made its calls: active means hit-call score of the fitted dose curve at least 0.9, where 1 is the maximum; inactive means score below 0.9.
Assays:
[1] = read-out: TIMP metallopeptidase inhibitor 1 (TIMP1), TIMP1 (gene 7076); assay: BSK_hDFCGF_TIMP1: BioMAP Diversity Plus: hDFCGF Assay for TIMP metallopeptidase inhibitor 1 (TIMP1) Biomarker Activity (AID 2283062); conditions: primary human foreskin fibroblasts; actives raise or lower the signal
Summary of the method: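 TIMP-1 measured by ELISA 24 h after chemical dosing of primary human skin fibroblasts, with gain or loss fitted relative to DMSO. Parallel SRB staining (560 nm) monitored overt cytotoxicity.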

[2] = read-out: Monokine induced gamma interferon (MIG), CXCL9 (gene 4283); assay: BSK_hDFCGF_MIG: BioMAP Diversity Plus: hDFCGF Assay for Monokine induced gamma interferon (MIG) Biomarker Activity (AID 2283063); conditions: primary human foreskin fibroblasts; actives raise or lower the signal
Summary of the method: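 Human primary foreskin fibroblasts in the hDFCGF system, exposed to test chemical for 24 h; MIG measured by ELISA. Bidirectional curve fitting against DMSO negative control as activity baseline.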

[3] = read-out: Matrix Metallopeptidase 1 (MMP1), MMP1 (gene 4312); assay: BSK_hDFCGF_MMP1: BioMAP Diversity Plus: hDFCGF Assay for Matrix Metallopeptidase 1 (MMP1) Biomarker Activity (AID 2283064); conditions: primary human foreskin fibroblasts; actives raise or lower the signal
Summary of the method: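 Primary human foreskin fibroblasts in the hDFCGF system were dosed with test chemical, and MMP1 was measured by ELISA 24 h later. Values come from bidirectional curve fitting against the DMSO baseline.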

[4] = read-out: Vascular cell adhesion molecule 1 (VCAM1), VCAM1 (gene 7412); assay: BSK_hDFCGF_VCAM1: BioMAP Diversity Plus: hDFCGF Assay for Vascular cell adhesion molecule 1 (VCAM1) Biomarker Activity (AID 2283065); conditions: primary human foreskin fibroblasts; actives raise or lower the signal
Summary of the method: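 ELISA readout of VCAM-1 on human dermal fibroblast primary cultures, 24 h after chemical exposure. Gain or loss of signal fitted in both directions against DMSO baseline.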

[5] = read-out: Plasminogen activator inhibitor-1 (PAI1), SERPINE1 (gene 5054); assay: BSK_hDFCGF_PAI1: BioMAP Diversity Plus: hDFCGF Assay for Plasminogen activator inhibitor-1 (PAI1) Biomarker Activity (AID 2283066); conditions: primary human foreskin fibroblasts; actives raise or lower the signal
Summary of the method: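 PAI-1 levels, determined by ELISA, served as the endpoint in human foreskin fibroblast cultures exposed to compound for 24 h, with DMSO as baseline.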

[6] = read-out: Intercellular Adhesion Molecule 1 (ICAM1), ICAM1 (gene 3383); assay: BSK_KF3CT_ICAM1: BioMAP Diversity Plus: KF3CT Assay for Intercellular Adhesion Molecule 1 (ICAM1) Biomarker Activity (AID 2283067); conditions: primary human keratinocytes with fibroblasts; actives raise or lower the signal
Summary of the method: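 Cell-surface ICAM-1 was measured by ELISA 24 h after dosing primary human skin keratinocytes co-cultured with fibroblasts. Parallel SRB staining tracked overt cytotoxicity. Gain or loss of signal was fitted relative to DMSO.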

[7] = read-out: Interferon-gamma inducible Protein 10 (IP10), CXCL10 (gene 3627); assay: BSK_KF3CT_IP10: BioMAP Diversity Plus: KF3CT Assay for Interferon-gamma inducible Protein 10 (IP10) Biomarker Activity (AID 2283068); conditions: primary human keratinocytes with fibroblasts; actives raise or lower the signal
Summary of the method: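 Signal is secreted/surface IP-10 by ELISA in a human primary skin co-culture of keratinocytes and foreskin fibroblasts, taken 24 h post-dosing; DMSO served as negative control.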

[8] = BSK_KF3CT_SRB: Viability Assessment in the BioMAP Diversity Plus: KF3CT Assay (AID 2283069); conditions: primary human keratinocytes with fibroblasts;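 further: total protein by sulforhodamine B staining as a cytotoxicity measure; read 24 h after compound addition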
Summary of the method: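 Human primary keratinocyte plus foreskin fibroblast co-culture exposed to chemicals for 24 h. Total protein measured by 0.1% sulforhodamine B staining after 10% TCA fixation, read at 560 nm; bidirectional fitting versus DMSO baseline.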

[9] = read-out: Interleukin-1 alpha (IL1a), IL1A (gene 3552); assay: BSK_KF3CT_IL1a: BioMAP Diversity Plus: KF3CT Assay for Interleukin-1 alpha (IL1a) Biomarker Activity (AID 2283070); conditions: primary human keratinocytes with fibroblasts; actives raise or lower the signal
Summary of the method: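 Human keratinocyte plus foreskin fibroblast primary co-culture, sampled 24 h after chemical dosing. IL-1a measured by ELISA; responses fitted bidirectionally against DMSO baseline (negative control), so gain or loss of signal both count.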

[10] = read-out: Transforming growth factor beta 1 (TGFb1), TGFB1 (gene 7040); assay: BSK_KF3CT_TGFb1: BioMAP Diversity Plus: KF3CT Assay for Transforming growth factor beta 1 (TGFb1) Biomarker Activity (AID 2283072); conditions: primary human keratinocytes with fibroblasts; actives raise or lower the signal
Summary of the method: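 Signal changes in either direction, relative to DMSO, define activity here. TGF-b1 is read by ELISA from a human keratinocyte-fibroblast co-culture 24 h post-dose.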

[11] = read-out: C-C motif chemokine 2 (Homo sapiens) (UniProt P13500); assay: BSK_KF3CT_MCP1: BioMAP Diversity Plus: KF3CT Assay for Monocyte Chemoattractant Protein 1 (MCP1/CCL2) Biomarker Activity (AID 2283073); conditions: primary human keratinocytes with fibroblasts; actives raise or lower the signal
Summary of the method: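 ELISA read-out of MCP-1, 24 h post-dose, in primary human skin keratinocytes co-cultured with fibroblasts. Parallel SRB staining monitors cytotoxicity; changes fitted both directions relative to DMSO.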

[12] = read-out: Matrix Metallopeptidase 9 (MMP9), MMP9 (gene 4318); assay: BSK_KF3CT_MMP9: BioMAP Diversity Plus: KF3CT Assay for Matrix Metallopeptidase 9 (MMP9) Biomarker Activity (AID 2283074); conditions: primary human keratinocytes with fibroblasts; actives raise or lower the signal
Summary of the method: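 Keratinocyte plus foreskin fibroblast human primary skin co-culture was dosed with chemical and MMP-9 was quantified by ELISA 24 h later. Bidirectional curve fitting used DMSO as negative control and activity baseline.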

[13] = read-out: urokinase plasminogen activator (uPA), PLAU (gene 5328); assay: BSK_KF3CT_uPA: BioMAP Diversity Plus: KF3CT Assay for urokinase plasminogen activator (uPA) Biomarker Activity (AID 2283075); conditions: primary human keratinocytes with fibroblasts; actives raise or lower the signal
Summary of the method: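 Human keratinocyte plus foreskin fibroblast primary co-culture exposed to chemical for 24 h. uPA levels were quantified by ELISA, and activity was fitted bidirectionally against a DMSO negative-control baseline.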

CD40, CD40 (gene 958) = assay: BSK_LPS_CD40: BioMAP Diversity Plus: LPS Assay for CD40 Biomarker Activity (AID 2283076); conditions: primary human HUVEC with PBMC; actives raise or lower the signal
Summary of the method: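 In the LPS system of human endothelial cells with peripheral blood mononuclear cells, CD40 levels were read by ELISA 24 h post-treatment. Signal changes in either direction were fitted against the DMSO baseline, with parallel SRB protein staining.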

[14] = read-out: E-selectin (Homo sapiens) (UniProt P16581); assay: BSK_LPS_Eselectin: BioMAP Diversity Plus: LPS Assay for Eselectin Biomarker Activity (AID 2283077); conditions: primary human HUVEC with PBMC; actives raise or lower the signal
Summary of the method: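 E-selectin ELISA on LPS-stimulated endothelial cell/PBMC co-cultures, read 24 h post-treatment; gains and losses fitted against DMSO. Parallel SRB staining (0.1% SRB after 10% TCA fixation, 560 nm) flags overt cytotoxicity.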

[15] = read-out: Interleukin-8 (IL8), CXCL8 (gene 3576); assay: BSK_LPS_IL8: BioMAP Diversity Plus: LPS Assay for Interleukin-8 (IL8) Biomarker Activity (AID 2283078); conditions: primary human HUVEC with PBMC; actives raise or lower the signal
Summary of the method: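 ELISA read-out of IL-8 after 24 h chemical treatment of LPS-activated endothelial/PBMC human primary co-cultures. Changes either up or down relative to DMSO; overt cytotoxicity checked by sulforhodamine B staining in parallel wells.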

[16] = BSK_LPS_SRB: Viability Assessment in the BioMAP Diversity Plus: LPS Assay (AID 2283079); conditions: primary human HUVEC with PBMC;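 further: total protein by sulforhodamine B absorbance as a cytotoxicity measure; measured one day after compound addition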
Summary of the method: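 SRB viability endpoint: cells fixed with 10% TCA, stained with 0.1% SRB, read at 560 nm, 24 h post-dose. HUVEC/PBMC co-culture; signal change in either direction scored relative to DMSO.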

[17] = read-out: Interleukin-1 alpha (IL1a), IL1A (gene 3552); assay: BSK_LPS_IL1a: BioMAP Diversity Plus: LPS Assay for Interleukin-1 alpha (IL1a) Biomarker Activity (AID 2283080); conditions: primary human HUVEC with PBMC; actives raise or lower the signal
Summary of the method: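 Readout is IL-1a level by ELISA, 24 h post-dose, fitted as gain or loss relative to DMSO. System: LPS-activated human primary co-culture of vascular endothelium and peripheral blood mononuclear cells, with parallel SRB total-protein cytotoxicity.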

[18] = read-out: Monocyte Chemoattractant Protein-1 (MCP1), CCL2 (gene 6347); assay: BSK_LPS_MCP1: BioMAP Diversity Plus: LPS Assay for Monocyte Chemoattractant Protein-1 (MCP1) Biomarker Activity (AID 2283081); conditions: primary human HUVEC with PBMC; actives raise or lower the signal;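 on AC50: secreted MCP-1 protein quantified by ELISA in culture supernatant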
Summary of the method: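 Secreted MCP-1 read by ELISA at 24 h post-dosing in an LPS-activated co-culture of endothelial cells with peripheral blood mononuclear cells. Fits run in both directions, DMSO as baseline; parallel SRB staining tracks overt cytotoxicity.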

[19] = read-out: TIMP metallopeptidase inhibitor 2 (TIMP2), TIMP2 (gene 7077); assay: BSK_KF3CT_TIMP2: BioMAP Diversity Plus: KF3CT Assay for TIMP metallopeptidase inhibitor 2 (TIMP2) Biomarker Activity (AID 2283071); conditions: primary human keratinocytes with fibroblasts; actives raise or lower the signal
Summary of the method: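 Keratinocyte–fibroblast co-culture, 24 h exposure; TIMP-2 ELISA, DMSO-normalised bidirectional fit. Parallel SRB (0.1%, TCA-fixed, 560 nm) total-protein staining gauges cytotoxicity.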

Measured: AC50

E-selectin (Homo sapiens), sequence (P16581 whole entry, looked up): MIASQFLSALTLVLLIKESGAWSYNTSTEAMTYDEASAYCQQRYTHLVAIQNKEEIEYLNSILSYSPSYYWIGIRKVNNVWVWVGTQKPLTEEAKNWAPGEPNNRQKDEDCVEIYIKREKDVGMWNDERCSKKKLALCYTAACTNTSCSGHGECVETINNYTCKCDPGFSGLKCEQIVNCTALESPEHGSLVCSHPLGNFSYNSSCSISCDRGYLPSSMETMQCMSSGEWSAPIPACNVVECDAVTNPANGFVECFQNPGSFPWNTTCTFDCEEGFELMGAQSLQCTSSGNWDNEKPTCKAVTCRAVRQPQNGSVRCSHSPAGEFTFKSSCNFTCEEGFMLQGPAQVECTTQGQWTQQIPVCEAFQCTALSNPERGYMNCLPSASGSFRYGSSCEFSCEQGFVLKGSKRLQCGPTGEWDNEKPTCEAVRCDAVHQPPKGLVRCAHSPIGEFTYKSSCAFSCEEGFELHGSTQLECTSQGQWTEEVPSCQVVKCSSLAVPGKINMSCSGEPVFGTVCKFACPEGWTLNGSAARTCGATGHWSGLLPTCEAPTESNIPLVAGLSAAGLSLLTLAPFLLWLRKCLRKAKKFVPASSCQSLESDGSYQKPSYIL

O=C1CCCCC1
not listed: [19]
inactive: all other assays above

S=c1[nH]c2ccccc2s1
inactive: all assays above

O=C(Oc1ccccc1)c1cccc(C(=O)Oc2ccccc2)c1
inactive: all assays above

Cc1occc(=O)c1O
not listed: [19]
inactive: all other assays above

C/C=C/C=C/C(=O)O
not listed: [11]
inactive: all other assays above

Nc1nc(Cl)nc2c1ncn2[C@H]1C[C@H](O)[C@@H](CO)O1
active: [5] 10200 nM | CD40, CD40 (gene 958) 2290 nM | [15] 628 nM | [16] 814 nM | [17] 1680 nM | [18] 659 nM
inactive: all other assays above

CCCC[C@H]1CN(CC2CCOCC2)C(=O)OC12CCN(C1(C)CCN(C(=O)c3c(C)ncnc3C)CC1)CC2
inactive: all assays above

— PubChem BioAssay (EPA / NIEHS)
